CSC inhib: cancer stem cell inhibition; cancer stem cell-like cells viability, luminescence; inhibition, % at 7.5 µM; 1.1% of 300,000 active; AID 2717; in the data active = inhibition above about 75%; tested in HMLE shEcad cells
SKKanGAS inh: SKKanGAS growth inhibition. S. pyogenes SKKanGAS, kanamycin growth, BacTiter-Glo, 6 h. inhibition, % at 7.5 µM. 1.3% of 300,000 active;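 active = mean replicate score, as percent of positive control median, at least 50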;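 note: strain carries kanamycin resistance gene driven by streptokinase promoter and grows in 40 µg/ml kanamycin; loss of luminescence reflects streptokinase promoter inhibition or plain growth inhibition; 0% = median of DMSO wells and 100% = positive control at its reference dose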
Mdm2 MdmX PPI: human Mdm2/MdmX binding inhibition; O15151+Q00987; SaOS-2 split-luciferase Mdm2/MdmX complementation, luminescence; inhibition, % at 8 µM; 3% of 330,000 active; AID 485346;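 active = inhibition of at least 50% at 8 µM in the primary screen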
Target sequence (O15151 whole entry, looked up): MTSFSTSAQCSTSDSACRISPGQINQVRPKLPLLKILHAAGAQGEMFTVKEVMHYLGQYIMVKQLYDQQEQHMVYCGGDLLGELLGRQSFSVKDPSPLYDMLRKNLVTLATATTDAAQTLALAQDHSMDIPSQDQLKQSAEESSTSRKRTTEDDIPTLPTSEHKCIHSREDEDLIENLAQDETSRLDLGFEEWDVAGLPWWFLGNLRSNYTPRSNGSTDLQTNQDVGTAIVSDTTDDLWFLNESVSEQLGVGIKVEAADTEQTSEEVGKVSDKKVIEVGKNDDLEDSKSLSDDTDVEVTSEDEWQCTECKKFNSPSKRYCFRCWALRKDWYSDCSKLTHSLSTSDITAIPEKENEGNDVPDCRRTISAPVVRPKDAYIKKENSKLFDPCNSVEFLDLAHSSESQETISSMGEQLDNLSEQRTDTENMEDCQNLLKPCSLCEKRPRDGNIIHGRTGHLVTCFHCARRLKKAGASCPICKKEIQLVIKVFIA
Target sequence (Q00987 whole entry, looked up): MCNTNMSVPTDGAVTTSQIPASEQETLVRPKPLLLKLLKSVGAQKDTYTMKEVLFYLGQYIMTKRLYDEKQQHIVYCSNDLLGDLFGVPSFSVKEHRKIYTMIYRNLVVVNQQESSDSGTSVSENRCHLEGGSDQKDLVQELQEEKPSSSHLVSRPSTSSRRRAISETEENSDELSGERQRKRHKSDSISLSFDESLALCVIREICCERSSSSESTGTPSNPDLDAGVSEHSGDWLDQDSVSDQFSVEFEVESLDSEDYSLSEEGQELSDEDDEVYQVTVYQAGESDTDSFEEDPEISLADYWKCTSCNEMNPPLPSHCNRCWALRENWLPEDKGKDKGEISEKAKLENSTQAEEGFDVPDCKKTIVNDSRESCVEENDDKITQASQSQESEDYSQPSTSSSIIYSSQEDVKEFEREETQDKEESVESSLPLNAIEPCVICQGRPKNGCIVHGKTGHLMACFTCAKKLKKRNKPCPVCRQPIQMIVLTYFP
Calb FLC: affects C. albicans growth with fluconazole; C. albicans CaCi-2 (fluconazole-resistant clinical isolate) + fluconazole, Alamar Blue growth, 48 h; growth inhibition, % (concentration not given with the values); 0.57% of 300,000 active; AID 1979;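 active = growth inhibition above about 58% in most replicates, limit read from the data, passing the limit was not always enough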;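 note: all wells also contain fluconazole at 8 µg/ml as a sub-toxic cotreatment; 0% = median of DMSO wells and 100% = median of geldanamycin control wells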
Beta apoptosis: beta cell apoptosis inhibition; INS-1E cytokine-induced death, ATP luminescence, 48 h; percent of positive-control rescue, neutral wells zero; protection from apoptosis, % (concentration not given with the values); 0.8% of 300,000 active; AID 435005;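 active = Every replicate reaches about 75%, or at least half do and their mean reaches it too, limit read from the data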;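 note: 0% = cytokine-treated negative control wells and 100% = positive control rescue; higher means more ATP so stronger rescue from cytokine killing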
MPTP inh: blocks calcium-induced mitochondrial swelling; isolated mouse mitochondria, Ca2+ swelling absorbance, 30 min; 1.4% of 360,000 active; inhibition, % at 10 µM;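 active = inhibition of 50% or more, scaled per plate between neutral and stimulator controls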;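 note: 0% = DMSO wells given calcium and 100% = 1 mM EGTA wells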
Mdm2 MdmX conf: human Mdm2/MdmX binding inhibition, confirmed; shares compounds with Mdm2 MdmX PPI; luminescent assay; inhibition, % at 8 µM; 55% of 10,000 active; AID 489028; in the data active = inhibition above about 40%
FLuc counter: inhibits full-length luciferase, flagging false Mdm2/MdmX hits. 77% of 6,200 active. inhibition, % at 8 µM. shares compounds with Mdm2 MdmX PPI. AID 504607. SaOS-2 full-length luciferase counterscreen, luminescence;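 active = mean inhibition at 8 µM reaching about 37%, which flags the compound as non-specific, limit read from the data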;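 note: p53-null SaOS-2 cells with luciferase driven by a doxycycline-inducible promoter; compound on cells about two nights before reading with doxycycline added after day one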
* marks the source's active call; other numbers are inactive results; ? = inconclusive; · = no result shown. Most compounds without a hit are left out; they make up all but 5.4% or so of the library.

SMILES	CSC inhib	SKKanGAS inh	Mdm2 MdmX PPI	Calb FLC	Beta apoptosis	MPTP inh	Mdm2 MdmX conf	FLuc counter
Cc1cccn2c(=O)c(C=NCc3ccco3)c(Nc3ccc(SC(F)F)cc3)nc12	-3	14	56*	0	25	-1	5	·
CCOC(=O)c1c(C)oc2cc(Cl)c(O)c(CN(C)C)c12	-3	2	11	-3	0	4	·	·
O=C(N/N=C/c1cc(Br)c(Br)s1)c1ccncc1	52	7	51*	26	85*	-1	31	·
O=C(Nc1ccc(N2CCCCC2)cc1)c1ccccn1	-4	6	81*	8	47	-1	84*	28
Oc1ccccc1/C=C/c1noc(-c2ccccc2O)n1	-2	-4	-260	34	-6	2	·	·
Cc1ccc(S(=O)(=O)N2CCOCC2)cc1NC(=O)c1cc([N+](=O)[O-])ccc1N1CCOCC1	-5	-5	17	-7	0	-1	·	·
CC(=O)c1cccc(NC(=O)C2CCN(C(=O)c3cccs3)CC2)c1	-2	-3	10	-3	-17	0	·	·
Cc1cc(C(=O)NNC(=S)NCc2ccco2)n(C)n1	-8	-8	23	6	·	0	·	·
COc1cc2nc(SCc3ccc(C(F)(F)F)cc3)n(Cc3cccs3)c(=N)c2cc1OC	15	3	21	-8	-3	8	·	·
CN1CCN(c2ccccc2NC(=O)c2ccc(-c3ccc(Cl)c(Cl)c3)o2)CC1	90*	31	58*	-4	30	1	23	·
Cc1ccc(S(=O)(=O)N2CCN(c3ncccn3)CC2)cc1C	-15	-2	·	-4	-1	0	·	·
O=C(N/N=C/c1coc2ccc(Cl)cc2c1=O)c1ccncc1	-13	9	60*	8	-12	2	44*	63*
Cc1ccnc(NCn2nnc3ccccc32)c1	·	-2	-2	2	·	0	·	·
Cc1ccnc2c1ccc1cccnc12	·	·	84*	·	·	1	86*	23
O=C(N/N=C/c1cccc(O)c1)c1ccc(COc2cccc3cccnc23)cc1	-3	17	54*	?	6	-2	23	·
CCC(C)NC(=O)C1CCN(S(=O)(=O)c2cc([N+](=O)[O-])ccc2Cl)CC1 (configuration not stated)	37	3	5	2	6	1	·	·
O=C(O)/C=C/C(=O)Nc1nc(-c2ccc3ccccc3c2)cs1	-11	9	11	1	2	20	·	·
C[C@@H]1COC(=O)[C@H](NC(=O)OCC2c3ccccc3-c3ccccc32)C/C=C\C[C@@H](CC(=O)N(CCO)Cc2ccccc2)C(=O)N1	·	·	-3	·	39	-2	·	·
COc1ccc(NC(=O)c2nc(C)c(C3(C)CC(c4cccnc4)=NO3)s2)cc1 (configuration not stated)	6	7	60*	-17	13	0	59*	66*
O=C(CCCc1ccccc1)c1ccc2c(c1)OCCO2	0	10	90*	-8	-5	-1	88*	57*
CCc1ccccc1NC(=O)c1cc(-c2ccc(F)cc2)on1	-8	-25	-4	-6	2	1	·	·
CCc1ccc(-c2cc(C(=O)Nc3ccc(S(=O)(=O)NC(C)=O)cc3)c3ccccc3n2)cc1	-9	19	1	-1	2	5	·	·
COc1ccc(NC(=O)NC(C)c2ccccc2)cc1 (configuration not stated)	-18	·	2	100*	-3	1	·	·
N#CC1(NC(=O)Cn2ncc(Cl)c(Cl)c2=O)CCCCC1	-9	-12	98*	·	-13	1	83*	30
Cc1cc(Nc2ccccc2)n(-c2nc3ccccc3[nH]2)n1	-16	114*	53*	-25	31	2	18	·
SMILES	CSC inhib	SKKanGAS inh	Mdm2 MdmX PPI	Calb FLC	Beta apoptosis	MPTP inh	Mdm2 MdmX conf	FLuc counter
O=C(Nc1cccc(-c2nc3ccccc3o2)c1)c1cccnc1	8	9	-1	4	4	-3	·	·
Cc1cc(C)nc(NC(=S)Nc2ccc(Br)cc2Cl)c1	-13	-12	51*	-2	-1	0	-6	·
Cc1ccc(S(=O)(=O)/N=C2/C=C(Sc3ncn[nH]3)C(=O)c3ccccc32)cc1	107*	·	·	·	98*	9	·	·
COC(=O)c1c(NC(=O)c2ccccc2[N+](=O)[O-])sc2c1CC(C)(C)NC2(C)C	-9	-4	30	-19	-8	0	·	·
Cc1[nH]n(C)c(=O)c1C(=O)c1c(-c2ccccc2Cl)noc1C	-11	0	8	8	3	3	·	·
CN(C)S(=O)(=O)c1cccc(NC(=S)N/N=C/C(c2ccccc2)c2ccccc2)c1	-6	10	-7	1	-1	4	·	·
COc1cnc(SC(C)C)[nH]c1=O	-8	9	23	2	0	0	·	·
O=C(NCCc1ccccc1)Nc1nnc([C@@H]2C[C@H](O)[C@@H](CO)O2)s1	·	·	·	·	·	-1	·	·
COCCNc1nc2c(-c3cccc(C(F)(F)F)c3)nnn2c2ccccc12	-1	1	40	-5	1	1	·	·
Cc1cc(C)c2c3c(sc2n1)C(c1cccc(F)c1)C(C#N)=C(N)O3 (configuration not stated)	28	10	79*	0	24	3	27	·
COc1ccc(-c2oc3ccc(-c4ccc5c(c4)OCO5)cc3c2C#CC2(O)CCCCC2)cc1	20	32	65*	13	·	0	29	·
CCCCCC(=O)N[C@@H](c1ccccc1)[C@@H](O)C(=O)O[C@H]1C[C@@]2(O)[C@@H](OC(=O)c3ccccc3)C3[C@](C)(C(=O)[C@H](OC(C)=O)C(=C1C)C2(C)C)[C@@H](O)C[C@H]1OC[C@@]31OC(C)=O (some centres not stated)	56	4	72*	1	15	-1	74*	43*
CC(C)(C)OC(=O)NCCCC[C@H](NC(=O)c1[nH]cnc1C(=O)Nc1ccc(Cl)cc1)C(=O)OC(C)(C)C	7	57*	56*	13	32	-1	5	·
